Drawing on PubChem BioAssay (NCI), this text covers growth for 15 compounds.

Compounds without any hit were thinned out: in the full panel of roughly 83,000, 20% have a hit.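 The endpoint reported here, percent growth, reads 100 for growth as untreated, 0 for no net growth and -100 for all cells dead.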 A number with no mark means an inactive call. Active and inactive are the calls of the source. Rule for the calls: active = growth percent below 10; inactive = the rest.

The experiment has as its system A498 renal. Description: NCI-60 one-dose screen, 48 h (100 = growth as untreated, 0 = no growth, -100 = all killed). The conditions noted are these: 10 µM.
`CCc1ccc(-c2ccc(-n3nc(C)c4c(N)nc(Cc5ccccc5)nc43)cc2)cc1`: the growth is 73.4%.
Turning to `O=C(Nc1ccc(F)cc1)c1cc2ccccc2cc1O`, the growth is 69.2%.
The result for `Nc1nccc(OCCO)n1` reads 114%; that for `COc1cc(-c2nn(-c3ccc(NC(=O)NCCNS(=O)(=O)c4ccc(F)cc4)cc3)cc2-c2ccncc2)ccc1Cl`, -19.1% (active).
Take `O=C(Nc1ccc2c(O)cc(S(=O)(=O)O)cc2c1)c1ccc([N+](=O)[O-])cc1`: the growth is 97.9%.
For `COC(=O)C1(O)NC(=C(C#N)C#N)C(C#N)=C1C(=O)c1ccc(OC)c(OC)c1` (stereo not given), the growth was 93.6%.
In the case of `C=CCn1c(SCC(=O)Nc2ccc(C(=O)/C=C/c3ccc(OC)cc3)cc2)nnc1-c1ccc(OC)c(OC)c1`, the growth is 92.8%.
The value for `COc1cc(NC(=O)Nc2cnc(Nc3ccc(N4CCOCC4)cc3)nc2Oc2cccc(OC)c2)cc(OC)c1` was 39.1%; that for `O=C(CCl)Nc1ccc(Cc2ccc(NC(=O)CCl)cc2)cc1` was 111%; that for `Cc1cc(SCc2ccccc2)nc(N)n1` was 89.4%.
As for `Cc1nn(-c2ccc(-c3ccc(OC(F)(F)F)cc3)cc2)c2nc(Cc3ccccc3)nc(N)c12`, the growth is 94.2%.
The result for `O=C(Nc1nc(-c2ccccc2)nc2c1sc(=S)n2-c1ccccc1)C(F)(F)F` reads 80.4%; that for `S=c1cnc2ccccc2[nH]1`, 99%.
The result for `O=C(CSc1nnc(-c2ccc(Cl)cc2)o1)Nc1ccc(C(=O)/C=C/c2ccc(Cl)cc2)cc1` reads 94.7%.
For `CN(C)CCN(Cc1ccccc1)c1ccc2ccccc2n1`, the growth was 119%.
